# Source: PubChem BioAssay (NCATS)
# A number with no mark means an inactive call. Inconclusive results are not listed. Where a call stands in place of a potency, no number is given. The source made the active and inactive calls. Unless noted, calls follow the shape of the dose curve; as a rule, active = well fitted curve in the direction sought with a large enough effect; inconclusive = small, poorly fitted or top-dose-only effect, or another doubt; inactive = no such curve, though single readings can be large; an effect the other way counts as inactive or inconclusive.
# Tests used:
# [1] = molecular target: T1, Hexokinase-4 (Homo sapiens) + Glucokinase regulatory protein (Homo sapiens) (UniProt P35557+Q14397); assay: qHTS assay for inhibitors of recombinant human GCK-GKRP interaction: Diaphorase-coupled assay (AID 743205)
# Outline: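 Resorufin fluorescence (525/590 nm), read each minute over 30 min, reports GCK activity coupled via G6PDH and diaphorase. Reaction: 10 nM GST-GCK, 10 nM FLAG-GKRP, 5 mM glucose, 0.4 mM ATP, 0.15 mM NADP+, 0.1 mM resazurin.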
# [2] = molecular target: T1, Hexokinase-4 (Homo sapiens) + Glucokinase regulatory protein (Homo sapiens); assay: qHTS assay for inhibitors of recombinant human GCK-GKRP interaction: ADP-Glo assay (AID 743206)
# Outline: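 Pin-transferred compounds meet a 15 nM GST-GCK/15 nM FLAG-GKRP/2 uM S6P mix (dispense concentrations). ATP is then added to 0.4 mM final with 5 mM glucose, and the reaction runs 60 min at room temperature. ADP is quantified luminescently.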
# [3] = molecular target: T1, Hexokinase-4 (Homo sapiens) + Glucokinase regulatory protein (Homo sapiens); assay: qHTS assay for inhibitors of recombinant human GCK-GKRP interaction: HTRF assay (AID 743207)
# Outline: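 HTRF read-out (ex 320 nm; 615/665 nm emission) after 60 min RT equilibration of 5 nM GST-GCK, 5 nM FLAG-GKRP, 2 uM S6P, compound and anti-FLAG/anti-GST detection antibodies; signal normalized between DMSO wells with and without GCK.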
# [4] = qHTS Assay for Identifying Gametocytocidal Compounds (AID 743244);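 also: actives lower the fluorescent signal which means gametocytes are killed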; details: P. falciparum 3D7 stage III-V gametocytes, alamarBlue, 72 h; max response: active compounds read low
# Outline: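 A resazurin-based viability read-out was applied to mature P. falciparum gametocytes: 72 h compound treatment, then 24 h dye incubation, with falling fluorescence signalling gametocytocidal effect.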
# [5] = qHTS assay for measurement of the activity of small molecule inhibitors on Zika virus induced Caspase-3 activity in human iPSC derived neural progenitor cells (hNPCs) (AID 1224857); also: nearly all actives have a fitted effect of over 65% in size
# Outline: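 Quantitative HTS format: human iPSC neural progenitors, 1 h compound pretreatment, ZIKV 2 FFU/cell for 6 h at 37 C. Percent inhibition derived from luminescent caspase-3/7 signal between uninfected and infected controls.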
# [6] = qHTS assay for measurement of the activity of small molecule inhibitors on Zika virus induced Caspase-3 activity in human astrocytoma cells (AID 1224859)
# Outline: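 Readout is luminescence from Caspase-Glo 3/7 added after a 6 h ZIKV infection (2 FFU/cell) of compound-pretreated (1 h) SNB-19 cells; data expressed as % inhibition versus uninfected and infected wells.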
# [7] = P-glycoprotein substrates identified in KB-3-1 adenocarcinoma cell line, qHTS therapeutic library screen (AID 1346986); also: nearly all actives have a fitted effect of over 60% in size;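 also: potency is read from the fitted curve at half-maximal effect; potency is for cytotoxicity meaning loss of cell viability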
# Outline: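 In 1536-well format, 500 cells/well received pinned compound titrations and were incubated 72 h, 5% CO2. Viability was read by CellTiter-Glo; cytotoxic if AC50 < 10 uM and efficacy >50%.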
# [8] = P-glycoprotein substrates identified in KB-8-5-11 adenocarcinoma cell line, qHTS therapeutic library screen (AID 1346987); also: nearly all actives have a fitted effect of over 65% in size; also: potency is read from the fitted curve at half-maximal effect
# Outline: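 Compounds are pinned in dose-response onto KB-8-5-11 cells (500 cells/well, colchicine-free medium) and left 72 h at 37 degree C. CellTiter-Glo luminescence then yields AC50 values.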
# [9] = molecular target: Atrial natriuretic peptide receptor 1 (Homo sapiens) (UniProt P16066); assay: Natriuretic polypeptide receptor (hNpr1) antagonism - Pilot screen (AID 1347049; calls by dose curve;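 also: agonist-evoked cGMP luminescence read 20 min after hNppA addition; series mostly up to about 58 µM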)
# Outline: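 cGMP-sensor HEK293/hNpr1 cells, 1500/well, plated overnight at 37C. 2% GloSensor reagent, 2 h RT. Compound (23 nL pin transfer) 30 min RT, baseline luminescence pre-read. 0.1 nM hNppA, 20 min RT, post-read.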
# [10] = molecular target: Atrial natriuretic peptide receptor 2 (Homo sapiens) (UniProt P20594); assay: Natriuretic polypeptide receptor (hNpr2) antagonism - Pilot subtype selectivity assay (AID 1347050; calls by dose curve; also: potency is read from the fitted curve at half-maximal effect)
# Outline: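 Luminescence from a genetically encoded cGMP luciferase biosensor in hNpr2-expressing HEK293 cells is read before and 20 min after adding 1 nM hNppC. Test compounds, in interplate 1:5 titrations, are added 30-50 min ahead of the agonist.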
# [11] = Natriuretic polypeptide receptor (hNpr1) antagonism - Pilot counterscreen GloSensor control cell line (AID 1347045; calls by dose curve; also: series mostly up to about 38 µM)
# Outline: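 Control counterscreen: luciferase cGMP-biosensor HEK293 cells (no Npr1) received compound for 30 min at room temperature after GloSensor substrate loading. Luminescence was measured before and 20 min after soluble guanylyl cyclase activation by 50 uM nitroprusside.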
# Chain of Atrial natriuretic peptide receptor 2 (Homo sapiens) (P20594 whole entry, looked up): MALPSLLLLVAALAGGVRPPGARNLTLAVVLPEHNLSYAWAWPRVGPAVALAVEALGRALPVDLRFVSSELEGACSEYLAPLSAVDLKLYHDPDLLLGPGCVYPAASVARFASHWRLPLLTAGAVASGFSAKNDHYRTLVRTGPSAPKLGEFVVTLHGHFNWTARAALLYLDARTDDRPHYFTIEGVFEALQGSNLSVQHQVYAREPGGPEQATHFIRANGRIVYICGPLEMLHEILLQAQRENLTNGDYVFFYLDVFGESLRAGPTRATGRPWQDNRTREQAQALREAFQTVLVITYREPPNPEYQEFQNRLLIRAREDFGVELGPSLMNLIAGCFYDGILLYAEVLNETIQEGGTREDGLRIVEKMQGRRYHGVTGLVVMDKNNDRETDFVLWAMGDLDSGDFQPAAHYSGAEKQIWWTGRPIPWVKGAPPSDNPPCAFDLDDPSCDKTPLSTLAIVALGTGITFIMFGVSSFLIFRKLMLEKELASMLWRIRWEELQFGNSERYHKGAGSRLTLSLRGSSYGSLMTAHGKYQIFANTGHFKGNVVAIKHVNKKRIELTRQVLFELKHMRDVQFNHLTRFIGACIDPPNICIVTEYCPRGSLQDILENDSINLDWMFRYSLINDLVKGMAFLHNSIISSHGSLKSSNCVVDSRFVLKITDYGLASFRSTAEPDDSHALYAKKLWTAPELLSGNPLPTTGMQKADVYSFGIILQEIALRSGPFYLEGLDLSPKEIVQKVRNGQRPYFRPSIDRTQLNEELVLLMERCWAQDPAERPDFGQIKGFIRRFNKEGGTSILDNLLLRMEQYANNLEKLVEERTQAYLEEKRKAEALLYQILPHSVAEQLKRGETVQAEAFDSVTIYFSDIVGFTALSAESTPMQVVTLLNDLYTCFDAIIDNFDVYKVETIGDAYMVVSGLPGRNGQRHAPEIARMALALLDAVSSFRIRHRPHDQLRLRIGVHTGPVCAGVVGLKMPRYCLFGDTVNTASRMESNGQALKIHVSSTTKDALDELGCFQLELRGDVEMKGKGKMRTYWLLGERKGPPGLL
# T1 sequence (P35557 whole entry, looked up): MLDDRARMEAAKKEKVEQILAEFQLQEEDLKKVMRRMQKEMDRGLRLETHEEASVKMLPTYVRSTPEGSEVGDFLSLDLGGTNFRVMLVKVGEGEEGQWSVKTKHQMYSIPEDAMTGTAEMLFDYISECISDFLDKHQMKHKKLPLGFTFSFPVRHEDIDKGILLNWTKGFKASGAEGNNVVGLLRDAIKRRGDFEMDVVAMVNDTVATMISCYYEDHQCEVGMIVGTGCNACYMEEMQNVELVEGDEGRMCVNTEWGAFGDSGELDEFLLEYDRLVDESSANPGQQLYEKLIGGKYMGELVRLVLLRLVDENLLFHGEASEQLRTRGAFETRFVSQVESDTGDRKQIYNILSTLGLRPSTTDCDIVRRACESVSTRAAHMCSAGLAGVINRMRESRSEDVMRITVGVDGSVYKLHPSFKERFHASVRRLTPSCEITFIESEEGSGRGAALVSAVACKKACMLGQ
# T1 sequence (Q14397 whole entry, looked up): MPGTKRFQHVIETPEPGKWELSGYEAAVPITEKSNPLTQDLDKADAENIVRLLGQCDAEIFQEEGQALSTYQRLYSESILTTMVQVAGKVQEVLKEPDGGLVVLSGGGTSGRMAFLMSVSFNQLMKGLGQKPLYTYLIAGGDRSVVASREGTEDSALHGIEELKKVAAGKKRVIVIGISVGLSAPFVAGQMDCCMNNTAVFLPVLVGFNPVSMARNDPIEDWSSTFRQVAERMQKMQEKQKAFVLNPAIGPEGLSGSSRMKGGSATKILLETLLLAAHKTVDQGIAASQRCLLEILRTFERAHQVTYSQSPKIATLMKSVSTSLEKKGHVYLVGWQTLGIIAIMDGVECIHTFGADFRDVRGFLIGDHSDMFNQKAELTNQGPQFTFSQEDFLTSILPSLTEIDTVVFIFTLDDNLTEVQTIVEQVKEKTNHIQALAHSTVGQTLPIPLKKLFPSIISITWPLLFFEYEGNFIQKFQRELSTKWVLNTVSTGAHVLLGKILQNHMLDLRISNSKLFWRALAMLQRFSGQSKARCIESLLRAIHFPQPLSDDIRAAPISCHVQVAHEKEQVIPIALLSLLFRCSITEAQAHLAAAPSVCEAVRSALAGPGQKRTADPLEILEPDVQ
# Chain of Atrial natriuretic peptide receptor 1 (Homo sapiens) (P16066 whole entry, looked up): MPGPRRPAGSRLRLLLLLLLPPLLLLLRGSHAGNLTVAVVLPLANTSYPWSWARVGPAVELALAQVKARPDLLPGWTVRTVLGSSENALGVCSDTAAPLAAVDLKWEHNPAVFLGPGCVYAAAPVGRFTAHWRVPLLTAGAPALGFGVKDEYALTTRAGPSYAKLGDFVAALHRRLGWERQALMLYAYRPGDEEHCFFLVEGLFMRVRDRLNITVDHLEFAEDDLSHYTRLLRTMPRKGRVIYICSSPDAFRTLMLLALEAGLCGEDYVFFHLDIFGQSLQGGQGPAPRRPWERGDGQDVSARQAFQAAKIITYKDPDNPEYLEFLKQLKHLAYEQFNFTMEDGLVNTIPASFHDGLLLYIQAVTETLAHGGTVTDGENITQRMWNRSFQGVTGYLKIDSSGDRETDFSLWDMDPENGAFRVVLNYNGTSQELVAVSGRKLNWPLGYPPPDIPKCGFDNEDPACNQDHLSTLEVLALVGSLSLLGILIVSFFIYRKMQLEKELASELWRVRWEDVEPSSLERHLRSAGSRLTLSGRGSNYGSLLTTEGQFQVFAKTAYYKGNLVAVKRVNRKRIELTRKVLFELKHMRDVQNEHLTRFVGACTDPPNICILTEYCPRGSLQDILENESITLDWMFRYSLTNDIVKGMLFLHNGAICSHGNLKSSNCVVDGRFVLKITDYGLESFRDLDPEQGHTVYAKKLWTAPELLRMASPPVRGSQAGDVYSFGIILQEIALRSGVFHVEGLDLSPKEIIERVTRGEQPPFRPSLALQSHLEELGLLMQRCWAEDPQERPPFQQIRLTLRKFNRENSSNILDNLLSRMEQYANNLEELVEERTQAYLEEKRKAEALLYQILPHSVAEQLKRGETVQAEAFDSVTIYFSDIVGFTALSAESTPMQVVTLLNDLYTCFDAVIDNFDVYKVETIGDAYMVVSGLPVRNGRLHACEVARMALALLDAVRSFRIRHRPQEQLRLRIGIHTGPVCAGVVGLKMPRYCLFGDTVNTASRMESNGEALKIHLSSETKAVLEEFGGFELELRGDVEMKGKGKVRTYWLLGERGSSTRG
Structure (SMILES),Potency [1],Potency [2],Potency [3],max response [4],Potency [5],Potency [6],Potency [7],Potency [8],Potency [9],Potency [10],Potency [11]
O=C1Nc2ccc(I)cc2/C1=C/c1cc(Br)c(O)c(Br)c1,inactive,inactive,inactive,-8.13%,inactive,inactive,inactive,inactive,inactive,inactive,
Nc1ccc(CCNc2ncnc3c2ncn3C2OC(CO)C(O)C2O)cc1 (stereo not drawn),inactive,inactive,inactive,12.3%,inactive,inactive,,,inactive,inactive,inactive
NC(=O)CC[C@H](N)C(=O)O,inactive,inactive,inactive,-4.4%,inactive,inactive,,,inactive,inactive,inactive
CC(=O)NCCc1c[nH]c2ccc(O)cc12,inactive,,inactive,28.4%,inactive,inactive,inactive,inactive,inactive,inactive,inactive
Nc1ncnc2c1c(-c1ccc(Oc3ccccc3)cc1)cn2C1CCCC1,inactive,,inactive,4.42%,inactive,inactive,1.64 µM (active),14.6 µM (active),inactive,inactive,
O=C(O)Cc1ccc(O)c(O)c1,inactive,inactive,inactive,,inactive,inactive,,,inactive,inactive,inactive
C=CCNc1ncnc2ccc(Br)cc12,inactive,inactive,inactive,27.4%,inactive,inactive,,,inactive,inactive,inactive
Cc1cc2c(cc1Cl)N(C(=O)Nc1ccnc3ccccc13)CC2,inactive,inactive,inactive,6.93%,inactive,inactive,,,inactive,inactive,inactive
CN1CCC2(CCN3CCc4c(oc5ccccc45)C3C2)N(C)C1=O (stereo not drawn),inactive,inactive,inactive,28.4%,inactive,inactive,,,inactive,inactive,inactive
Nc1ccc(-c2nc3ccc(-c4nc5ccc(N)cc5[nH]4)cc3[nH]2)cc1,inactive,,,,inactive,inactive,,,inactive,inactive,inactive
N#C/C(=C\c1ccc(O)c(O)c1)C(=O)NCCCNC(=O)/C(C#N)=C/c1ccc(O)c(O)c1,,inactive,inactive,5.33%,inactive,inactive,inactive,inactive,,inactive,inactive
NC/C=C\C(=O)O,inactive,inactive,inactive,7.58%,inactive,inactive,,,inactive,inactive,inactive
CN1CCCC1CCOC(C)(c1ccccc1)c1ccc(Cl)cc1 (stereo not drawn),inactive,inactive,inactive,,inactive,inactive,,,inactive,11.7 µM (active),inactive
Nc1ccc2c3c(cccc13)C(=O)NC2=O,inactive,inactive,inactive,4.5%,inactive,inactive,,,inactive,inactive,inactive
CC(C)(CO)Cc1cc(C(C)(C)C)c(O)c(C(C)(C)C)c1,inactive,inactive,inactive,9.64%,inactive,inactive,,,inactive,inactive,inactive
CC(=O)O[C@H]1CC2(C)[C@@H](C[C@@H](O)[C@H]3[C@@]4(C)CC[C@@H](O)[C@@H](C)[C@@H]4CC[C@@]32C)C1=C(CCC=C(C)C)C(=O)O (stereo partly drawn),inactive,inactive,inactive,12.4%,inactive,inactive,,,inactive,inactive,inactive
C=CCn1c(=O)c2c(nc(-c3ccc(S(=O)(=O)O)cc3)n2C)n(C)c1=O,inactive,inactive,inactive,2.53%,inactive,inactive,,,inactive,inactive,inactive
CC(=O)/C(C)=N/O,inactive,inactive,inactive,-4.63%,inactive,inactive,,,inactive,inactive,inactive
CCCCCCCCCCC/C=C\C(C)(C)/C=C\CCCC(=O)O,inactive,inactive,inactive,11.6%,inactive,inactive,,,inactive,inactive,inactive
Cn1c(=O)c2[nH]c(-c3ccc(S(=O)(=O)O)cc3)nc2n(C)c1=O,inactive,inactive,inactive,26.7%,inactive,inactive,,,inactive,inactive,inactive
COCc1nc2c([nH]1)c(=O)n(C)c(=O)n2CC(C)C,inactive,inactive,inactive,28.7%,inactive,inactive,,,inactive,inactive,inactive
CCN(CC)CCCCCCCCOC(=O)c1cc(OC)c(OC)c(OC)c1,inactive,inactive,inactive,31.2%,inactive,inactive,,,inactive,inactive,inactive
COc1cc2c(CCNC(C)=O)c[nH]c2cc1O,inactive,inactive,inactive,18.4%,inactive,inactive,,,inactive,inactive,inactive
NC(=O)c1cc[n+](CC2=C(C(=O)O)N3C(=O)[C@@H](NC(=O)[C@@H](c4ccccc4)S(=O)(=O)[O-])[C@H]3SC2)cc1,inactive,inactive,inactive,7.28%,inactive,inactive,,,inactive,inactive,inactive
